FMDV RLuc: FMDV antiviral activity by Renilla signal. FMDV replicon cells, Renilla luciferase signal. 120,000 tested, 0.32% active. AID 1745857. Potency, µM (series often up to 57.5 µM), without a hit: at the highest dose activity change, negative = inhibition, usual class: inhibitors; note: nearly all actives have a fitted effect of over 55% in size
FMDV antiviral: FMDV antiviral activity by firefly signal | FMDV antiviral cell assay, firefly luciferase signal | Potency, µM (top dose mostly 57.5 µM), for inactives: at the highest dose activity change, negative = inhibition, most hits filed as inhibitors | 120,000 tested, 0.23% active | AID 1745856; note: nearly all actives have a fitted effect of over 60% in size
Starred values were filed as active, the others as inactive; [ ] = remark or other dose. Sampled rows, rich in hits. Any-hit rate of the full collection: about 0.4%. Calls come from the whole dose curve. % is set by controls: 0 for no effect and ±100 for the full control effect; potency is the fitted concentration of half-maximal effect.

For Cc1ccc(-c2nc3nc(CNc4ccccc4C)cc(=O)n3[nH]2)cc1 the results were FMDV RLuc -0.2% and FMDV antiviral 62.4%.
Screening CCc1ccc(-c2nc(SCC(=O)N3CCCC3c3ccc4c(c3)OCCCO4)n[nH]2)cc1 (stereo unspecified) returned FMDV RLuc 28.2µM* and FMDV antiviral inconclusive.
`Cc1cc(C)c2c(=O)cc(C(=O)Nc3nc4ccc(F)cc4s3)oc2c1` gave FMDV RLuc -2.7% and FMDV antiviral -3.8%.
`COc1ccc(Cc2nnc(NC(=O)C3CCCO3)s2)cc1OC` (stereo unspecified) gave FMDV RLuc 6.6% and FMDV antiviral 22.9%.
For C[CH2][Hg][S]c1ccccc1C(=O)O the results were FMDV RLuc 1.7% and FMDV antiviral 0.0%[11.5 µM].
`O=C(CN1C(=O)c2ccccc2S1(=O)=O)c1ccc(-c2ccc(Br)cc2)cc1` gave FMDV RLuc -10.4% and FMDV antiviral 32.6%.
COC(=O)c1c(C)[nH]c(C)c1-c1ccc(Cl)cc1 was read as FMDV RLuc -9.2% and FMDV antiviral 6.6%.
Screening CCCCOC(=O)c1ccc(NC(=O)c2ccc3c(c2)CCCN3S(C)(=O)=O)cc1 returned FMDV RLuc 22.4µM* and FMDV antiviral 28.2µM*.
CCN1CCN(CCOc2ccc3c(=O)c(-c4ccc(Cl)cc4)coc3c2)CC1 was read as FMDV RLuc 17.8µM* and FMDV antiviral -8.8%.
`COc1ccccc1OCCn1cc(C(=O)C(F)(F)F)c2cc(Br)ccc21` gave FMDV RLuc -9.5% and FMDV antiviral -3.2%.
For Cc1ccc(CNC(=O)CSc2nc3c(=O)n(C)c(=O)n(C)c3n2C)cc1 the results were FMDV RLuc 32.9% and FMDV antiviral 0.0%.
Screening COc1ccc(C(CNC(=O)c2ccc(C#N)cc2)N2CCOCC2)cc1OC (stereo unspecified) returned FMDV RLuc -7.1% and FMDV antiviral 2.5%.
`O=C(Nc1ccccc1C(F)(F)F)c1cc2ccccn2n1` gave FMDV RLuc 24.7% and FMDV antiviral 144.7%.
Screening Cc1cc(C(=O)Nc2c(C)nn(Cc3ccc(F)cc3)c2C)no1 returned FMDV RLuc 3.7% and FMDV antiviral 0.6%.
Screening Cc1ccc(Nc2nc(CN3CCN(S(=O)(=O)c4cc(C)ccc4C)CC3)cs2)cc1 returned FMDV RLuc 8.91µM* and FMDV antiviral inconclusive.
Screening C#CCNC(=O)C(C#N)C(=O)CCc1ccc2ccccc2c1 (stereo unspecified) returned FMDV RLuc inconclusive and FMDV antiviral -5.9%.
For Cc1cc(C(=O)Cn2cnc3c2c(=O)n(C)c(=O)n3C)c(C)[nH]1 the results were FMDV RLuc 0.2% and FMDV antiviral -1.7%.
COc1ccc(NS(=O)(=O)c2ccc(-n3cccn3)cc2)cc1OC was read as FMDV RLuc inconclusive and FMDV antiviral 8.91µM*.
For Cc1cc(C(=O)Cn2c(Cl)nc3c2c(=O)n(C)c(=O)n3C)c(C)n1CCc1ccccc1 the results were FMDV RLuc 7.94µM* and FMDV antiviral 28.2µM*.
CCS(=O)(=O)c1ccccc1C(=O)N1CCN(c2nc3ccccc3s2)CC1 was read as FMDV RLuc -3.6% and FMDV antiviral 11.2µM*.
`Cc1cc(C)cc(Oc2ccc(C#N)c(C#N)c2)c1` gave FMDV RLuc 21.2% and FMDV antiviral 0.0%.
For N#Cc1ccc(Oc2ccc(Cl)c(Oc3ccc(C#N)c(C#N)c3)c2)cc1C#N the results were FMDV RLuc 2.51µM* and FMDV antiviral inconclusive.
For CCOc1ccc(C(=O)c2ccc(Cl)cc2)cc1 the results were FMDV RLuc 19.5% and FMDV antiviral 41.6%.
Screening O=C(c1ccc(Cl)cc1)N1CCN(c2nc3ccccc3s2)CC1 returned FMDV RLuc 0.5% and FMDV antiviral 13.4%.
For N#Cc1ccccc1COC(=O)/C=C/c1ccc(OC(F)F)cc1 the results were FMDV RLuc -1.9% and FMDV antiviral -1.8%.
`CCN1CCN(CCOc2ccc3c(=O)c(-c4ccc(Br)cc4)coc3c2)CC1` gave FMDV RLuc inconclusive and FMDV antiviral 36.6%.
Screening Clc1ccc(Cl)c(-c2ccc(CNCC3CCNCC3)o2)c1 returned FMDV RLuc 28.2µM* and FMDV antiviral 31.6µM*.
`CCN1C(=O)COc2ccc(-c3nc(NC(=O)c4ccccc4)sc3C)cc21` gave FMDV RLuc 10µM* and FMDV antiviral 14.1µM*.
c1ccc(Nc2c3c(nc4ccccc24)CCC3)cc1 was read as FMDV RLuc -24.0% and FMDV antiviral -11.6%.
`O=C(NCc1cccs1)C12CC3CC(CC(O)(C3)C1)C2` gave FMDV RLuc 23.0%[1.06 µM] and FMDV antiviral 3.4%.
For C(#CCN1CCN(CC#CCOCCOCc2ccccc2)CC1)COCCOCc1ccccc1 the results were FMDV RLuc 5.01µM* and FMDV antiviral 4.47µM*.
For O=C(NCc1ccc(OC(F)(F)F)cc1)N1CCc2sccc2C1 the results were FMDV RLuc 3.2% and FMDV antiviral 14.0%.
`CCOC(=O)c1[nH]c(C)c(C(=O)NCc2ccc(F)cc2)c1C` gave FMDV RLuc -5.2% and FMDV antiviral -16.7%.
`COc1ccc(Nc2cc(C)nc(NCc3ccccc3)n2)cc1` gave FMDV RLuc -23.8% and FMDV antiviral 0.3%.
`COc1ccc(C)cc1Nc1nc(N)c(C(=O)c2ccc(C)cc2C)s1` gave FMDV RLuc 10.4% and FMDV antiviral 34.7%.
For CC(C)CNc1nc(-c2ccc(S(=O)(=O)N3CCCC3)cc2)cs1 the results were FMDV RLuc 22.4µM* and FMDV antiviral inconclusive.
Cn1c(=O)c2c(-c3ccc(Cl)cc3)n(CCc3ccccc3)cc2n(C)c1=O was read as FMDV RLuc 24.6% and FMDV antiviral 78.1%.
`COCC(=O)n1nc(NCc2cccc(Cl)c2)nc1NCc1cccc(Cl)c1` gave FMDV RLuc 2.3% and FMDV antiviral 4.4%.
Screening CN1CCN(CCNC(=O)c2cnn(-c3ccc(F)cc3)c2C2CCN(C(=O)OC(C)(C)C)CC2)CC1 returned FMDV RLuc -8.9% and FMDV antiviral -15.2%.
`COc1cc(-c2nc(-c3ccc(Br)cc3)no2)cc(OC)c1OC` gave FMDV RLuc -7.8% and FMDV antiviral 0.398µM*.
Screening Cc1cccc(C(=O)NC(Nc2ccc(Br)cc2)C(Cl)(Cl)Cl)c1 (stereo unspecified) returned FMDV RLuc 9.5% and FMDV antiviral -6.1%.
For CC(c1ccccc1Cl)N(C)CCS(=O)(=O)CCC(N)=O (stereo unspecified) the results were FMDV RLuc -10.8% and FMDV antiviral 0.9%.
Screening CC1CCCCC1NC(=S)Nc1cccc2cnccc12 (stereo unspecified) returned FMDV RLuc inconclusive and FMDV antiviral 14.1µM*.
CCCc1nc(Cn2cnc3c2c(=O)n(C)c(=O)n3C)cs1 was read as FMDV RLuc 10µM* and FMDV antiviral 10µM*.
For C[C@@H](O[C@H]1OCCN(Cc2n[nH]c(=O)[nH]2)[C@H]1c1ccc(F)cc1)c1cc(C(F)(F)F)cc(C(F)(F)F)c1 the results were FMDV RLuc 31.6µM* and FMDV antiviral inconclusive.
For O=C(Nc1ccc(OC(F)(F)F)cc1)c1cc2ccccn2n1 the results were FMDV RLuc 8.91µM* and FMDV antiviral 19.6%.
For O=C1CC(c2ccccc2O)Cc2nc(N3CCN(c4ccccc4F)CC3)ncc21 (stereo unspecified) the results were FMDV RLuc 11.2µM* and FMDV antiviral inconclusive.
For Cc1cccc(NC(=O)c2ccc3c(c2)NC(=O)CS3)c1 the results were FMDV RLuc -2.6% and FMDV antiviral 133.7%.
For CCOc1ccc(Nc2nc(C)c(NC(=O)c3ccc(C)cc3)c(Nc3ccc(OCC)cc3)n2)cc1 the results were FMDV RLuc 0.9% and FMDV antiviral 2.1%.

Compound activity (PubChem)
